The values below come from PubChem BioAssay AID492949 (National Center for Advancing Translational Sciences (NCATS), 2010).

Inconclusive results are not listed. A number with no mark means an inactive call. Calls of active or inactive are those of the source. Calls follow the shape of the dose curve; as a rule, active = well fitted activation curve with a large enough effect; inconclusive = small, poorly fitted or top-dose-only effect; inactive = no such curve, though single readings can be large or run the other way.
Potency is read from the fitted curve at half-maximal effect.

In this test the target is Relaxin receptor 1 (Homo sapiens) (UniProt Q9HBX9). Kind of test: qHTS Assay for Agonists of the Relaxin Receptor RXFP1: THP1 Hit Validation. Also: nearly all actives have a fitted effect of over 60% in size.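 As to activation: 0% = buffer alone basal and 100% = 29 nM porcine relaxin.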 The note with it: THP1-RXFP1 cells, cAMP TR-FRET, 30 min; series mostly up to 115 µM; activation: at the top concentration. The essentials: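 EC50s come from Hill-equation fits of data normalized between buffer (basal) and 29 nM porcine relaxin (100%). cAMP was measured by competitive TR-FRET in lysates of RXFP1-transfected THP1 cells after 30 min compound exposure, with Ro 20174 present.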
Chain of Relaxin receptor 1 (Homo sapiens) (Q9HBX9 whole entry, looked up): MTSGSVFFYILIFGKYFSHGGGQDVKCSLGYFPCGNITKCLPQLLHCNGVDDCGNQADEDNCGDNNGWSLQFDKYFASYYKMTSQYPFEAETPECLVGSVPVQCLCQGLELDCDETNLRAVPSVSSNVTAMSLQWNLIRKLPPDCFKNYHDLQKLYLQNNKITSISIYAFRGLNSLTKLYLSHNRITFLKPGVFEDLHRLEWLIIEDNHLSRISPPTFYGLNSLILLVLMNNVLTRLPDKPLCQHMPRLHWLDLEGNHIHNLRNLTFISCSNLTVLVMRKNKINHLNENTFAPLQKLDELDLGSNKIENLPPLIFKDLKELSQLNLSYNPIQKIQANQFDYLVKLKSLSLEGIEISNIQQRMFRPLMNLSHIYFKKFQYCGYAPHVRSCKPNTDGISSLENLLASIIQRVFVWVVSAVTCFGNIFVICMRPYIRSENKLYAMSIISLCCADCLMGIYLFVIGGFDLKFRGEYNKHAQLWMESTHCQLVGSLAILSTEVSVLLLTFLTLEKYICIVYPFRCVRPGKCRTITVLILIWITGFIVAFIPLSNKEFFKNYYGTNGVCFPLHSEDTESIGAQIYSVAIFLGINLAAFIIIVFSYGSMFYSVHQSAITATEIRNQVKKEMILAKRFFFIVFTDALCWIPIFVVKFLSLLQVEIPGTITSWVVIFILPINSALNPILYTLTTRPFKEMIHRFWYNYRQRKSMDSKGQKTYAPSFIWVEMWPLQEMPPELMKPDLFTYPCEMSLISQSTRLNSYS
Consider `Cc1cc(C)c(NC(=O)CS(=O)CC(=O)Nc2ccc(F)cc2F)c(C)c1` (centres undefined), for which the “activation” value is -5.33%. With `CC1(C)Cc2nc3sc4c(SCC(=O)NC(c5ccccc5)c5ccccc5)ncnc4c3cc2CO1`, the Potency was 3.88 µM (active).

In the case of `O=C(O)CSc1ccnc2cc(Cl)ccc12`, the Potency was 21.8 µM (active). In the case of `COc1ccc(OC)c(CNC(=O)C2CCN(C(=O)N(C)C)CC2)c1`, the “activation” value is -4.27%. With `O=C(Cn1cnc2c(nnn2-c2ccc(F)cc2)c1=O)NCC1CCCO1` (centres undefined), the Potency is 8.7 µM (active). Same read-out and setting: the value for `CCOC(=O)c1sc(=NC(=O)c2ccc(S(=O)(=O)N(C)c3ccccc3)cc2)n(C)c1C` was 34.6 µM (active). On to `Cn1c(N)c(C(=O)CSc2nnc(NC3CCCCC3)s2)c(=O)n(C)c1=O`, for which the “activation” value was -30.3%. On to `Cc1cccc2cc(C#N)c(SCC(=O)NCc3cccs3)nc12`, for which the Potency was 19.4 µM (active). On the same count and under the same terms, the value for `COc1ccc(CN2C(=O)c3cccnc3C2=O)cc1S(=O)(=O)NC1CCCCC1` was 19.5 µM (active); that for `S=c1nc[nH]c2c1[nH]c1ccccc12` was 7.74 µM (active). Consider `O=C(COc1ncnc2scc(-c3ccccc3)c12)NCCN1C(=O)CSC1=O`, for which the Potency was 19.4 µM (active). Still for that read-out and setting: the value for `CCN(CC)S(=O)(=O)c1ccc(N2CCOCC2)c(NC(=O)c2cccc(C#N)c2)c1` was 27.5 µM (active). Consider `N#Cc1c(N)nc(SCC(=O)C23CC4CC(CC(C4)C2)C3)c(C#N)c1-c1ccc(Cl)cc1`, for which the Potency is 12.3 µM (active). The same measure, in the same setting: as for `Brc1ccc(-c2nn3c(-c4ccco4)nnc3s2)o1`, the figure is 17.3 µM (active). Consider `Cc1cccc(N2C(=O)C(O)=C(C(=O)c3cccs3)C2c2ccc(C(C)C)cc2)n1` (centres undefined), for which the “activation” value was -0.973%. Take `O=S(=O)(c1cccc(-c2cn3cccnc3n2)c1)N1CCOCC1`: the Potency was 13.8 µM (active). Consider `O=C(Nc1ccccc1C(=O)Nc1ccccc1)c1ccco1`, for which the “activation” value was 11.7% [at 125 µM]. Regarding `Cc1cc(NC(=O)c2ccccc2F)nc2c1c(=O)oc1ccccc12`, the Potency is 19.4 µM (active). With `Cc1ccc2cc(CN(C(=O)c3cccs3)c3ccccc3)c(=O)[nH]c2c1`, the “activation” value was 3.73%. Still for that read-out and setting: as for `COC(=O)C(C)Sc1ccc2nnc(-c3ccccc3)n2n1` (centres undefined), the figure is -0.844%. On the same count and under the same terms, as for `C=CCOc1c(Cl)cc(CNc2ccc(N(C)C)cc2)cc1OC`, the figure is -13.2%. `CCN(CC)S(=O)(=O)c1ccc(C)c(NC(=O)Cn2cnc3cc([N+](=O)[O-])ccc3c2=O)c1`: the Potency is 12.3 µM (active). In the case of `O=C(Nc1ccccc1C(=O)NCCc1ccc(O)cc1)c1ccco1`, the “activation” value is -0.992% [at 125 µM]. As for `COc1ccc(C(C)=O)cc1Cn1cnc2c(cnn2C)c1=O`, the Potency is 13.8 µM (active). Consider `COc1cccc(CNC(=O)c2ccc(CS(=O)Cc3ccc(C)cc3)o2)c1` (centres undefined), for which the “activation” value is 2.75% [at 43.1 µM]. On to `COc1ccc(CN2C(=O)c3cccnc3C2=O)cc1S(=O)(=O)NC1CCCCC1C` (centres undefined), for which the Potency is 27.5 µM (active). The same measure, in the same setting: the value for `Cc1ccc(-n2c(=S)[nH]c3sc4c(c3c2=O)CCC4)cc1` was 8.68 µM (active); that for `NS(=O)(=O)c1ccc(CCNC(=O)C2CCN(c3ncnc4c3nc3n4CCCCC3)CC2)cc1` was 27.5 µM (active). Regarding `O=C(Nc1ccccc1C(=O)NCCN1CCOCC1)c1ccco1`, the “activation” value was 10.5% [at 125 µM]. In the case of `Cc1ccc2[nH]c3c(=S)nc[nH]c3c2c1`, the Potency is 6.9 µM (active). The same measure, in the same setting: as for `COC(=O)Cn1cnc2c(C#N)c3n(c2c1=O)CCCC3`, the figure is 24.5 µM (active). For the compound `Cc1cccc(-c2nnc(SCC(=O)NC3CC3)n2C)c1`, the “activation” value was -35.5%. For `COc1ccc(CNC(=O)CN2C(=O)NC(C)(c3cccc(Br)c3)C2=O)cc1` (centres undefined), the “activation” value was -2.88%. Still for that read-out and setting: as for `Cc1cccc(C(=O)Nc2ccccc2C(=O)NCc2ccco2)c1`, the figure is -5.04% [at 125 µM]. On the same count and under the same terms, as for `CC[n+]1ccc(/C=C/c2ccc(N(C)C)cc2)c2ccccc21`, the figure is -48.4%; as for `O=C(Nc1ccccc1)c1ccccc1NC(=O)C1CCCCC1`, -4.77% [at 125 µM].

For the compound `O=C(Nc1cc(S(=O)(=O)N2CCOCC2)ccc1N1CCOCC1)c1cn2ccccc2n1`, the Potency is 8.7 µM (active).

For the compound `O=C(Nc1ccccc1C(=O)NCc1ccco1)c1ccco1`, the “activation” value is 2.17% [at 125 µM].

Regarding `CN1C(=O)c2ccc(C(=O)Nc3ccc(Br)cn3)cc2C1=O`, the Potency was 21.8 µM (active).
